Among the data in PubChem BioAssay (EPA / NIEHS) are AC50 and outcome values, retold here.

“And” between values parts separate entries of the source, which are not always exact repeats. Identical values can stand only once. Some compounds were tested as several samples or in several runs, with calls that do not always agree. The source made the active and inactive calls. The calls were made as follows: active = hit-call score of the fitted dose curve at least 0.9, where 1 is the maximum; inactive = score below 0.9.

What is called AC50 is the midpoint of the concentration-response curve, whichever way the signal moves.

Read-out in this experiment: Monocyte Chemoattractant Protein-1 (MCP1), CCL2 (gene 6347)
Nature of the experiment: BSK_3C_MCP1: BioMAP Diversity Plus: 3C Assay for Monocyte Chemoattractant Protein-1 (MCP1) Biomarker Activity (AID 2283017). To be noted: primary human endothelial cells (HUVEC); actives raise or lower the signal. The protocol:
BSK_3C is a cell-based, multiplexed-readout assay that uses umbilical vein endothelium, a human vascular primary cell, with measurements taken at 24 hours after chemical dosing in a 96-well plate.BSK_3C_MCP1 is an assay component measured in the BSK_3C assay. It measures MCP-1 antibody related to regulation of gene expression using ELISA technology.Data from the assay component BSK_3C_MCP1 was analyzed into 1 assay endpoint. This assay endpoint, BSK_3C_MCP1, was analyzed with bidirectional fitting relative to DMSO as the negative control and baseline of activity. Using a type of binding reporter, gain or loss-of-signal activity can be used to understand changes in the signaling as they relate to the gene CCL2. Furthermore, this assay endpoint can be referred to as a primary readout, because this assay has produced multiple assay endpoints where this one serves a signaling function. To generalize the intended target to other relatable targets, this assay endpoint is annotated to the cytokine intended target family, where the subfamily is chemotactic factor.
The levels of cell surface (or secreted, indicated by the prefix "s") biomarker endpoints were measured by ELISA. Overt cytotoxicity to cells in confluent adherent cultures (all systems other than the BT system) was assessed by measuring total protein levels using sulforhodamine B (SRB) staining in parallel cultures at the time of biomarker measurements, indicated as SRB endpoints. For proliferation assays for adherent cell types, individual cell types are cultured at sub-confluence and relative cell numbers quantified by SRB staining at time points optimized for each system (48 h: 3C and CASM3C systems; 72 h: BT and HDF3CGF systems; 96 h: SAg system). SRB was performed by staining cells with 0.1% SRB after fixation with 10% TCA and reading wells at 560 nm.Viability and proliferation of PBMC (T cells) was quantified by Alamar Blue reduction for the SAg and BT systems. For PBMC viability (referred to as PBMC Cytotoxicity within the assay endpoint names), cells were plated (75,000/well in a 96-well plate) and then chemical samples added for 1 h before addition of activators, SEB and TSST-1 (20 ng/mL final concentration each). Cells were incubated for 90 h. Then, Alamar Blue (20 uL/well) (Invitrogen, Cat DAL1100) was added for 6 h, and the plates were read with a fluorescence microplate reader at 546/580 nm (excitation/emission). For PBMC proliferation, cells were plated and activated as above but incubated for only 16 h prior to addition of Alamar Blue. Plates were read after 6 h.
Turning to `O=C(c1ccc(OCCN2CCCCC2)cc1)c1c(-c2ccc(O)cc2)sc2cc(O)ccc12`, the AC50 is 27.3 µM (active).
As for `c1ccc(OCCOc2ccccc2)cc1`, the result was inactive.
On the same count and under the same terms, for `CC1=CC(C)C(C=O)C(C)C1` (stereo not given) (tested in a mixture with another compound) the value was “inactive”; for `CCn1cc(C(=O)O)c(=O)c2ccc(C)nc21`, “inactive”.
In the case of `C#C[C@]1(O)CC[C@H]2[C@@H]3CCc4cc(O)ccc4[C@H]3CC[C@@]21C`, the AC50 is 7.15 µM (active).
On the same count and under the same terms, as for `CC(=O)OC(C)(C)C1CC=C(C)CC1` (stereo not given), the figure is 31.3 µM (active); as for `CCCCCCCC1CCCC1=O` (stereo not given), 31.1 µM (active).
With `OCCN1CCOCC1`, the outcome was inactive.
On to `OCC(F)(OC(F)(F)C(F)(OC(F)(F)C(F)(F)C(F)(F)F)C(F)(F)F)C(F)(F)F` (stereo not given), for which the AC50 is 4.24 µM (active) and the result was inactive.
In the case of `CCCCOCCOCCO`, the outcome was inactive.
`C[C@]12CC[C@@H]3c4ccc(O)cc4CC[C@H]3[C@@H]1CC[C@@H]2O`: the AC50 was 12.2 µM (active).
Consider `CC(=O)OCC=C(C)CCC=C(C)CCC=C(C)C`, for which the result was inactive.
For `C=CC(=O)OCC(CO)(COC(=O)C=C)COC(=O)C=C`, the half-maximal activity concentration (AC50) is 0.185 µM (active).
For the compound `COc1ccccc1NC(=O)CC(C)=O`, the outcome was inactive.
Consider `CCOC(=O)CCCCCCCCC(=O)OCC`, for which the outcome was inactive.
Same read-out and setting: for `CC=CC(=O)C1=C(C)C=CCC1(C)C` the value was “inactive”; for `CC(C)(C)c1cccc(O)c1`, “inactive”.
In the case of `NC(=O)c1c(Cl)cccc1Cl`, the result was inactive.
On the same count and under the same terms, for `CCCCN(CCO)CCO` the value was “inactive”.
Consider `CC/C(=C(\c1ccccc1)c1ccc(OCCN(C)C)cc1)c1ccccc1`, for which the AC50 was 7.95 µM (active) and 8.84 µM (active).
The same measure, in the same setting: as for `O=S1(=O)CC(Cl)(Cl)C(Cl)(Cl)C1`, the figure is 0.961 µM (active).
`O=S(=O)(O)C(F)(F)C(F)(F)OC(F)(F)C(F)(F)F`: the result was inactive.
On the same count and under the same terms, as for `CC(=O)c1ccc(C)cc1`, the entry is “inactive”.
The same measure, in the same setting: for `C=C(C)C(N)=O` the value was “inactive”; for `CC(C)Cc1ccc(C(C)C(=O)O)cc1` (stereo not given), “inactive”.
As for `CC(C)CCCC(C)(C)O`, the result was inactive.
On the same count and under the same terms, for `c1ccc2c(c1)-c1ccc3ccc4cccc5cc-2c1c3c45` the value was “inactive”.
Turning to `CC(=O)CCC=C(C)CCC=C(C)C`, the result was inactive.
`CCC(=O)OCC=Cc1ccccc1`: the outcome was inactive.
Take `C=C(F)C(=O)OC(C(F)(F)F)C(F)(F)F`: the result was inactive.
In the case of `CCOC(=O)C=Cc1ccccc1`, the result was inactive.
In the case of `O=C(O)C(F)(F)OC(F)(F)C(F)(F)OC(F)(F)C(F)(F)C(F)(F)C(F)(F)F`, the outcome was inactive.
Consider `C=C1CC/C=C(\C)CC[C@@H]2[C@@H]1CC2(C)C`, for which the AC50 was 31.5 µM (active).
On to `CCCCCCCCCCCCS`, for which the AC50 was 29.5 µM (active).
`CC1(C)[C@H](C=C(Cl)Cl)[C@H]1C(=O)OCc1cccc(Oc2ccccc2)c1`: the result was inactive.
Same read-out and setting: as for `COC(=O)c1ccc(C(=O)OC)cc1`, the entry is “inactive”.
Still for that read-out and setting: for `O=C(O)C(F)(F)C(F)(F)C(F)(F)C(F)(F)C(F)(F)C(F)(F)C(F)(F)C(F)F` the value was “inactive”; for `O=C1OC2(c3ccc(O)cc3Oc3cc(O)ccc32)c2ccccc21`, “inactive”.
As to `Nc1ccc(N)c([N+](=O)[O-])c1`, the result was inactive.
